Values joined by “and” are separate entries in the source; they are usually repeats but may differ in a detail not shown here. Equal entries are not always repeated. Results filed as inconclusive are left out. Entries that show only a call come without a potency. The source holds several records for some structures; these can differ, active in one and inactive in another. Active and inactive are the calls of the source. Unless noted, calls come from the whole dose curve; as a rule, active = well fitted curve in the direction sought with a large enough effect in the repeat runs; inconclusive = weak or mixed curves; inactive = no such curve, though single readings can be large; an effect the other way counts as inactive or inconclusive.
Key:
[1] = qHTS assay for small molecule agonists of the p53 signaling pathway (AID 651631; calls by dose curve; note: nearly all actives have a fitted effect of over 15% in size)
Outline: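 p53RE-bla HCT-116 cells; compounds 16 h, 37 °C; LiveBLAzer B/G FRET substrate 2 h RT; fluorescence intensity read-out, qHTS format.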

[2] = qHTS assay for small molecule agonists of the p53 signaling pathway - cell viability (AID 651633; calls by dose curve;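 note: p53RE-bla HCT reporter cells with a stable beta-lactamase p53 reporter; series mostly up to about 83 µM; nearly all actives have a fitted effect of over 30% in size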)
Outline: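 Viability counter-read: CellTiter-Glo luminescence (30 min, room temperature) in the same p53RE-bla plates. These plates had been exposed to compounds for 16 h at 37 C.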

[3] = qHTS assay for small molecules that induce genotoxicity in human embryonic kidney cells expressing luciferase-tagged ATAD5 - cell viability (AID 651634; calls by dose curve; note: nearly all actives have a fitted effect of over 25% in size; note: potency is the fitted concentration of half-maximal effect)
Outline: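 After 15.5 hr incubation with compound at 37C, 5% CO2, HEK293T ATAD5-luciferase cells received CellTiter-Fluor reagent; fluorescence intensity was quantified following 30 min at 37C.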

[4] = qHTS assay for small molecule disruptors of the mitochondrial membrane potential (AID 720635); note: potency is the fitted concentration of half-maximal effect
Outline: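 Mitochondrial membrane potential tracked with Mito-MPS dye, red aggregates (ex 540/em 590 nm) against green monomers (ex 490/em 535 nm). Compound treatment 1 hr at 37C, dye 30 min in HepG2.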

[5] = qHTS assay to test for compound auto fluorescence at 590 nm (red) in HepG2 cells (AID 720674)
Outline: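 1 hr compound incubation on HepG2 cells, 37 C, 5% CO2; plate read ex 540 nm / em 590 nm; intensities reported as Rose Bengal sodium equivalents.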

[6] = qHTS assay to test for compound auto fluorescence at 535 nm (green) in HepG2 cells (AID 720675)
[7] = qHTS assay to test for compound auto fluorescence at 460 nm (blue) in HEK293 cells (AID 720678)
Outline: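 Blue-channel (Ex/Em 405/460 nm) intensity measured in HEK293 cultures after overnight compound exposure at 37C; signal expressed relative to triamterene. Cells plated 2,000 per well in 10% dialyzed FBS medium and allowed 4-5 hr to attach.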

[8] = qHTS assay to test for compound auto fluorescence at 590 nm (red) in HEK293 cells (AID 720679)
Outline: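 Red-channel autofluorescence (Ex/Em 540/590 nm; Rose Bengal sodium reference) was measured after overnight 37C, 5% CO2 exposure of attached HEK293 cells, 2,000 per well in medium with 10% dialyzed FBS.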

[9] = qHTS assay to test for compound auto fluorescence at 535 nm (green) in HEK293 cells (AID 720680)
[10] = qHTS assay to test for compound auto fluorescence at 460 nm (blue) in HEK293 cell free culture (AID 720681)
Outline: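 Blue fluorescence (Ex 405/Em 460 nm, triamterene-equivalent) was read immediately after pin transfer of compound or DMSO into medium (DMEM, 10% FBS) without cells.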

[11] = qHTS assay to test for compound auto fluorescence at 535 nm (green) in HEK293 cell free culture (AID 720682)
Outline: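 Cell-free medium (DMEM, 10% FBS) receives compound or DMSO by pintool. Plate read directly at Ex 485/Em 535 nm. Signal converted to fluorescein equivalency.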

[12] = qHTS assay to test for compound auto fluorescence at 590 nm (red) in HEK293 cell free culture (AID 720683)
Outline: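 Red-channel autofluorescence of compounds in culture medium (DMEM, 10% FBS), no cells, measured at 540/590 nm. Rose Bengal sodium is the reference fluorophore for equivalence.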

[13] = qHTS assay to test for compound auto fluorescence at 590 nm (red) in HepG2 cell free culture (AID 720684)
Outline: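 Cell-free; medium MEM + 10% FBS; compound or DMSO added by pintool; read Ex 540/Em 590 nm; Rose Bengal sodium as red reference fluorophore.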

[14] = qHTS assay to test for compound auto fluorescence at 460 nm (blue) in HepG2 cell free culture (AID 720685)
Outline: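 Cell-free plates of MEM plus 10% FBS received 23 nL compound or DMSO vehicle; blue-channel (405/460 nm) intensity scored against triamterene as reference fluorophore.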

[15] = qHTS assay to test for compound auto fluorescence at 535 nm (green) in HepG2 cell free culture (AID 720686)
[16] = qHTS assay to test for compound auto fluorescence at 460 nm (blue) in HepG2 cells (AID 720687)
Outline: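 Blue-channel autofluorescence (Ex/Em 405/460 nm, triamterene-equivalent) was measured after 1 hr compound exposure at 37 C, 5% CO2. Cells were HepG2, plated overnight at 37 C in MEM plus 10% FBS.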

[17] = target: Glucocorticoid receptor (Homo sapiens) (UniProt P04150); assay: qHTS assay to identify small molecule agonists of the glucocorticoid receptor (GR) signaling pathway (AID 720691; active = well fitted activation curve with a large enough effect in the signal ratio in the repeat runs, not every such curve was filed as active; the % refers to the signal ratio)
Outline: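 Cells: GR-bla HeLa, endogenous GR with stably integrated GRE-beta-lactamase reporter. Treatment 18 h, 37 C, compounds delivered in DMSO. Detection via LiveBLAzer B/G FRET substrate, 2 h RT, fluorescence intensity.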

[18] = target: Glucocorticoid receptor (Homo sapiens) (UniProt P04150); assay: qHTS assay to identify small molecule antagonists of the glucocorticoid receptor (GR) signaling pathway (AID 720692; active = well fitted inhibition curve with a large enough effect in the signal ratio in the repeat runs, not every such curve was filed as active; the % refers to the signal ratio; note: potency is the fitted concentration of half-maximal effect)
Outline: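 Quantitative HTS in antagonist format: HeLa cells expressing endogenous GR and a stably integrated GRE-bla reporter, stimulated with 5 nM dexamethasone (final) alongside test compounds for 18 h.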

[19] = qHTS assay for small molecule disruptors of the mitochondrial membrane potential - cell viability (AID 720634; calls by dose curve;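 note: human HepG2 liver cancer cells; series mostly up to about 83 µM; nearly all actives have a fitted effect of over 20% in size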)
Outline: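 ATP-based luminescent viability readout (CellTiter-Glo, 30 min, room temperature) in HepG2 cells multiplexed with the m-MPI membrane potential dye; compound exposure lasted 1 hr at 37 C.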

[20] = qHTS assay for small molecules that induce genotoxicity in human embryonic kidney cells expressing luciferase-tagged ATAD5 (AID 651632); note: nearly all actives have a fitted effect of over 15% in size
Outline: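 Quantitative HTS in HEK293T expressing luciferase-tagged ATAD5, whose levels rise upon DNA damage. Exposure ran 16 hr at 37C and 5% CO2, with luminescence read 30 min after Amplite addition at room temperature.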

Sequence of Glucocorticoid receptor (Homo sapiens) (P04150 whole entry, looked up): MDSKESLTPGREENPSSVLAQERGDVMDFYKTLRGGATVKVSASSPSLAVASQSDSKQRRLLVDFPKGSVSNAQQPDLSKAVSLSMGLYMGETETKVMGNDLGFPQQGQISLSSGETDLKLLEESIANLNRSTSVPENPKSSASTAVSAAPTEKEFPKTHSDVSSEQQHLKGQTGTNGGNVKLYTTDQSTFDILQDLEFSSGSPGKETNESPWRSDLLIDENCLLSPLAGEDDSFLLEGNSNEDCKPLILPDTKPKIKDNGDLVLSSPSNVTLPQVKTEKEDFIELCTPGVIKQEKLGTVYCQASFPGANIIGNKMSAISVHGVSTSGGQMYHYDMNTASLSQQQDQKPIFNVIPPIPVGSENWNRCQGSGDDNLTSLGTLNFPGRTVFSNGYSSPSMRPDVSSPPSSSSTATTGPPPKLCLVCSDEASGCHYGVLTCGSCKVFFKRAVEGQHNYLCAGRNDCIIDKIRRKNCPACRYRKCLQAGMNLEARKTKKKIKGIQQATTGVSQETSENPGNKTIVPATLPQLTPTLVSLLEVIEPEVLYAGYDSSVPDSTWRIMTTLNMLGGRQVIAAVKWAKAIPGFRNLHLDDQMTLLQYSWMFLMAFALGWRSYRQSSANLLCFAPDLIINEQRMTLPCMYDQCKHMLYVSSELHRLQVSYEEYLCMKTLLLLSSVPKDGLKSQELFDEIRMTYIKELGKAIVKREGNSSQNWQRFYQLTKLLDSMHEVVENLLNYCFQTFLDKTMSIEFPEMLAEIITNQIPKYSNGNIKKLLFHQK

Structure (SMILES)	Potency [1]	Potency [2]	Potency [3]	Potency [4]	outcome [5]	outcome [6]	outcome [7]	outcome [8]	outcome [9]	outcome [10]	outcome [11]	outcome [12]	outcome [13]	outcome [14]	outcome [15]	outcome [16]	Potency [17]	Potency [18]	Potency [19]	Potency [20]
C[C@]12CC[C@@H]3c4ccc(O)cc4C[C@@H](CCCCCCCCCS(=O)CCCC(F)(F)C(F)(F)F)[C@H]3[C@@H]1CC[C@@H]2O (stereo not given in full)	inactive	inactive	inactive	2.66 µM (active) and 2.73 µM (active)	inactive	inactive	inactive	inactive	inactive	inactive	inactive	inactive	inactive	inactive	inactive	inactive	inactive	1.23 µM (active)	–	–
CC(=O)Oc1ccccc1C(=O)O	inactive	inactive	inactive	inactive	inactive	inactive	inactive	inactive	inactive	inactive	inactive	inactive	–	inactive	inactive	inactive	inactive	inactive	inactive	–
CC(O)COc1ccccc1 (stereo not given)	inactive	inactive	inactive	inactive	inactive	inactive	inactive	inactive	inactive	inactive	inactive	inactive	inactive	inactive	inactive	inactive	inactive	inactive	inactive	–
C=CC(=O)NC(C)(C)CS(=O)(=O)O	inactive	inactive	inactive	inactive	inactive	inactive	inactive	inactive	inactive	inactive	inactive	inactive	inactive	inactive	inactive	inactive	–	–	inactive	–
O=[N+]([O-])c1ccc(O)cc1	inactive	inactive	56.6 µM (active)	71.2 µM (active) and 61.1 µM (active)	inactive	inactive	inactive	inactive	inactive	inactive	inactive	inactive	–	inactive	inactive	inactive	–	–	inactive	inactive
CC1(C)O[C@@H]2[C@@H](CO[C@@]3(COS(N)(=O)=O)OC(C)(C)O[C@@H]23)O1	inactive	inactive	inactive	inactive	inactive	inactive	inactive	inactive	inactive	inactive	inactive	inactive	–	inactive	inactive	inactive	–	–	inactive	inactive
CC(C)(C)NCC(O)c1ccc(O)c(CO)c1 (stereo not given)	inactive	inactive	–	inactive	inactive	inactive	inactive	inactive	inactive	inactive	inactive	inactive	inactive	inactive	inactive	inactive	inactive	inactive	inactive	–
Cc1cccc(C)c1O	inactive	inactive	inactive	inactive	inactive	inactive	inactive	inactive	inactive	inactive	inactive	inactive	–	inactive	inactive	inactive	–	–	inactive	inactive
OC[C@@H](O)[C@@H](O)[C@H](O)[C@H](O)CO	inactive	inactive	inactive	inactive	inactive	inactive	inactive	inactive	inactive	inactive	inactive	inactive	inactive	inactive	inactive	inactive	–	–	inactive	–
COCC(C)N (stereo not given)	inactive	inactive	inactive	inactive	inactive	inactive	inactive	inactive	inactive	inactive	inactive	inactive	–	inactive	inactive	inactive	inactive	inactive	inactive	inactive
C=C(C)OC(C)=O	inactive	inactive	inactive	inactive	inactive	inactive	inactive	inactive	inactive	inactive	inactive	inactive	–	inactive	inactive	inactive	inactive	inactive	inactive	–
Cc1c(N(C)CS(=O)(=O)O)c(=O)n(-c2ccccc2)n1C	inactive	inactive	inactive	inactive	inactive	inactive	inactive	inactive	inactive	inactive	inactive	inactive	–	inactive	inactive	inactive	inactive	–	inactive	–
CC(=O)c1ccc(S(=O)(=O)NC(=O)NC2CCCCC2)cc1	inactive	inactive	inactive	inactive	inactive	inactive	inactive	inactive	inactive	inactive	inactive	inactive	–	inactive	inactive	inactive	inactive	inactive	inactive	inactive
C/C=C/c1ccc(O)c(OC)c1	inactive	inactive	inactive	61.1 µM (active)	inactive	inactive	inactive	inactive	inactive	inactive	inactive	inactive	–	inactive	inactive	inactive	–	–	inactive	inactive
CC(C)=CCC/C(C)=C/CO	inactive	inactive	inactive	–	inactive	inactive	inactive	inactive	inactive	inactive	inactive	inactive	–	inactive	inactive	inactive	inactive	inactive	inactive	–

Source: PubChem BioAssay (Tox21)
